Records with an inconclusive call do not appear. Active and inactive are the calls of the source. The call rests on the fitted dose curve; in most records, active means well fitted cell-killing curve with a large enough effect; inconclusive means small, poorly fitted or top-dose-only effect, or effect the other way; inactive means flat fitted curve, though single readings scatter. Where a SMILES comes first, the peptide text is derived from it. [ ]: non-standard residue; d: D form. PhLac = O=C(O)[CH](O)Cc1ccccc1; NMeV = CN[CH](C(=O)O)C(C)C
Experiments:
Experiment in all cases: Primary qHTS to identify gynecologic anti-cancer compounds using libraries of approved drugs and bioactive compounds (AID 1345084); further: nearly all actives have a fitted effect of over 55% in size
[1] = tested on: C33A; details: Gynecologic cancer cell panel viability, ATPlite luminescence, 48 h; series mostly up to 57.5 µM
Summary of the method: (§1)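 Measured: luminescence after ATPlite addition (15 min, RT). Exposure: 48 h, 37 C, 5% CO2.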

[2] = tested on: CAOV3; details: Gynecologic cancer cell panel viability, ATPlite luminescence, 48 h; series mostly up to 57.5 µM
Summary of the method: as §1

[3] = tested on: CASKI; details: Gynecologic cancer cell panel viability, ATPlite luminescence, 48 h; series mostly up to 57.5 µM
Summary of the method: as §1

[4] = tested on: Es-2; details: Gynecologic cancer cell panel viability, ATPlite luminescence, 48 h; series mostly up to 57.5 µM
Summary of the method: as §1

[5] = tested on: HeLa; details: Gynecologic cancer cell panel viability, ATPlite luminescence, 48 h; series mostly up to 57.5 µM
Summary of the method: as §1

[6] = tested on: Hek293T; details: Gynecologic cancer cell panel viability, ATPlite luminescence, 48 h, control line for the selectivity index; series mostly up to 57.5 µM
Summary of the method: as §1

[7] = tested on: JEG-3; details: Gynecologic cancer cell panel viability, ATPlite luminescence, 48 h; series mostly up to 57.5 µM
Summary of the method: as §1

[8] = tested on: OV90; details: Gynecologic cancer cell panel viability, ATPlite luminescence, 48 h; series mostly up to 57.5 µM
Summary of the method: as §1

[9] = tested on: PA-1; details: Gynecologic cancer cell panel viability, ATPlite luminescence, 48 h; series mostly up to 57.5 µM
Summary of the method: as §1

[10] = tested on: SKOV3; details: Gynecologic cancer cell panel viability, ATPlite luminescence, 48 h; series mostly up to 57.5 µM
Summary of the method: as §1

[11] = tested on: Tov-21-G; details: Gynecologic cancer cell panel viability, ATPlite luminescence, 48 h; series mostly up to 57.5 µM
Summary of the method: as §1

[12] = tested on: Tov112D; details: Gynecologic cancer cell panel viability, ATPlite luminescence, 48 h; series mostly up to 57.5 µM
Summary of the method: as §1
On the % scale 0 is the no-effect control and ±100 the full control effect.

CC1CCC2C(C)(C)C(O)CCC2(C)C12Cc1c(O)cc3c(c1O2)CN=C3N (configuration not stated)
inactive: Potency [1] | Potency [2] | Potency [3] | Potency [4] | Potency [5] | Potency [6] | Potency [7] | Potency [8] | Potency [9] | Potency [10] | Potency [11] | Potency [12]

C=CC(C)(O)CO[C@@H]1O[C@H](CO)[C@@H](O)[C@H](O)[C@H]1O (some centres not stated)
inactive: Potency [1] | Potency [2] | Potency [3] | Potency [4] | Potency [5] | Potency [6] | Potency [7] | Potency [8] | Potency [9] | Potency [10] | Potency [11] | Potency [12]

CC1(C)C(=O)N2c3ccccc3[C@]3(CC(n4cnc5ccccc5c4=O)C(=O)O3)[C@H]2N1O (some centres not stated)
inactive: Potency [1] | Potency [2] | Potency [3] | Potency [4] | Potency [5] | Potency [6] | Potency [7] | Potency [8] | Potency [9] | Potency [10] | Potency [11] | Potency [12]

O=C1NC(Cc2ccc(O)cc2)C(=O)N2CCCC12 (configuration not stated)
inactive: Potency [1] | Potency [2] | Potency [3] | Potency [4] | Potency [5] | Potency [6] | Potency [7] | Potency [8] | Potency [9] | Potency [10] | Potency [11] | Potency [12]

CC1CCC2(NC1)OC1C(=O)C3C4CCC5CC(O[C@@H]6O[C@H](CO)[C@@H](O)[C@H](O)[C@H]6O[C@@H]6O[C@@H](C)[C@H](O)[C@@H](O)[C@H]6O)CCC5(C)C4CCC3(C)C1C2C (some centres not stated)
inactive: Potency [1] | Potency [2] | Potency [3] | Potency [4] | Potency [5] | Potency [6] | Potency [7] | Potency [8] | Potency [9] | Potency [10] | Potency [11] | Potency [12]

C[C@@H]1CC[C@H]2C(C)(C)[C@H](O)[C@H](O)C[C@]2(C)[C@@]12Cc1c(O)cc3c(c1O2)CNC3=O
inactive: Potency [1] | Potency [2] | Potency [3] | Potency [4] | Potency [5] | Potency [6] | Potency [7] | Potency [8] | Potency [9] | Potency [10] | Potency [11] | Potency [12]

C/C=C(\C)C(=O)OC[C@H]1O[C@H](O[C@H]2O[C@H](CO)[C@@H](OC(=O)/C(C)=C/C)[C@H](O)[C@H]2O[C@@H]2O[C@H](CO)[C@@H](O)[C@H](O)[C@H]2O)[C@H](O[C@@H]2O[C@H](CO)[C@@H](O)[C@H](O)[C@H]2O)[C@@H](O)[C@@H]1O
inactive: activity change, negative = cytotoxicity [1] 3.37% [at 11.6 µM] | activity change, negative = cytotoxicity [2] 17% [at 11.6 µM] | activity change, negative = cytotoxicity [3] 6.41% [at 11.6 µM] | activity change, negative = cytotoxicity [4] 10.5% [at 11.6 µM] | activity change, negative = cytotoxicity [5] 13.4% [at 11.6 µM] | activity change, negative = cytotoxicity [6] 8.94% [at 11.6 µM] | activity change, negative = cytotoxicity [7] 2.7% [at 11.6 µM] | activity change, negative = cytotoxicity [8] 8.14% [at 11.6 µM] | activity change, negative = cytotoxicity [9] 33.8% [at 11.6 µM] | activity change, negative = cytotoxicity [10] 3.25% [at 11.6 µM] | activity change, negative = cytotoxicity [11] 22.3% [at 11.6 µM] | activity change, negative = cytotoxicity [12] 9.9% [at 11.6 µM]

COc1cc(C2Oc3c(OC)cc(/C=C/C(=O)OC[C@H]4O[C@@H](OC(C)(C)C(=O)O)[C@H](O)[C@@H](O)[C@@H]4O)cc3C2CO)ccc1O (some centres not stated)
inactive: Potency [1] | Potency [2] | Potency [3] | Potency [4] | Potency [5] | Potency [6] | Potency [7] | Potency [8] | Potency [9] | Potency [10] | Potency [11] | Potency [12]

COc1ncc(-c2ccc3c(Nc4cc(Oc5cc(F)cc(F)c5)cc(C(=O)O)c4)c(S(=O)(=O)NC4CC4)cnc3c2)c(OC)n1
inactive: Potency [1] | Potency [2] | Potency [3] | Potency [4] | Potency [5] | Potency [6] | Potency [7] | Potency [8] | Potency [9] | Potency [10] | Potency [11] | Potency [12]

CNC(=O)[C@H]1O[C@@H](n2cnc3c(NCc4ccc(N)c(I)c4)ncnc32)[C@H](O)[C@@H]1O
inactive: activity change, negative = cytotoxicity [1] 17.6% [at 11.6 µM] | activity change, negative = cytotoxicity [2] -1.57% [at 11.6 µM] | activity change, negative = cytotoxicity [3] 16.3% [at 11.6 µM] | activity change, negative = cytotoxicity [4] 0.484% [at 11.6 µM] | activity change, negative = cytotoxicity [5] 5.87% [at 11.6 µM] | activity change, negative = cytotoxicity [6] 0.59% [at 11.6 µM] | activity change, negative = cytotoxicity [7] 20.5% [at 11.6 µM] | activity change, negative = cytotoxicity [8] -0.89% [at 11.6 µM] | activity change, negative = cytotoxicity [9] 0.696% [at 11.6 µM] | activity change, negative = cytotoxicity [10] -8.5% [at 11.6 µM] | activity change, negative = cytotoxicity [11] 15.7% [at 11.6 µM] | activity change, negative = cytotoxicity [12] 25.2% [at 11.6 µM]

CC(C)C(C(=O)N1CCCC1C(=O)O)N(C)C(=O)C(O)Cc1ccccc1 (configuration not stated) (H-[PhLac]-[NMeV]-Pro-OH; configuration not given here)
inactive: Potency [1] | Potency [2] | Potency [3] | Potency [4] | Potency [5] | Potency [6] | Potency [7] | Potency [8] | Potency [9] | Potency [10] | Potency [11] | Potency [12]

Source: PubChem BioAssay (NCATS)
